Screens as filed in PubChem BioAssay.
Shown is part of a subset that was picked to be rich in hits.
CD40 NFkB inh – CD40 pathway inhibition in BL2 cells; BL2 NF-kB luciferase reporter, CD40L-induced, 4 h; inhibition, % at 10 µM; actives 0.94% (n = 83,000);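 active means mean inhibition of at least 50% with a set share of replicates also reaching that level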;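 further: 0% = neutral control wells and 100% = IKK inhibitor VII at 50 µM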
Starred values were filed as active, the others as inactive; + = active, no number; ! = not active in a repeat; [ ] = dose if it differs, or a comment.

SMILES | CD40 NFkB inh
c1ccc(-c2nccc(-c3ccco3)n2)nc1 | -25
C[C@H]1CN([C@@H](C)CO)C(=O)CCCn2nncc2CO[C@@H]1CN(C)C(=O)C1CCCCC1 | 7[25 µM]
Cn1cnc(CCNC(=O)C[C@@H]2CC[C@@H]3[C@H](COC[C@@H](O)CN3C(=O)Nc3ccc(C(F)(F)F)cc3)O2)c1 | 52*[25 µM]
C[C@H]1CN([C@@H](C)CO)C(=O)Cc2cc(NC(=O)Cn3cnnn3)ccc2O[C@H]1CN(C)Cc1ccc(Oc2ccccc2)cc1 | 2[25 µM]
O=C1NC2c3c(Cl)sc(Cl)c3C(=O)C2O1 (stereo unspecified) | 56*
Cc1ccccc1S(=O)(=O)N1[C@H](C#N)[C@H](c2ccc(C#CC3CCCC3)cc2)[C@@H]1CO | -8
CN1CCN(C(=O)C[C@@H]2CC[C@@H]3[C@H](COC[C@H](O)CN3C(=O)Nc3ccc4c(c3)OCO4)O2)CC1 | -37[25 µM]
CCCNC(=O)N1[C@H](C#N)[C@H](c2ccc(-c3ccc(C(=O)N(C)C)cc3)cc2)[C@@H]1CO | 8
CCN(CC(=O)Nc1c(F)cccc1F)C(=O)/C=C/c1ccc2ccccc2n1 | -9
COc1ccc(NS(=O)(=O)c2cccc(C(=O)NN=Cc3ccc(OC)cc3OC)c2)cc1 | -4
Cc1ccc(C=C2C=C(c3ccccc3)OC2=O)cc1 | -33
CO[C@H]1CN(C)C(=O)c2cc(NS(C)(=O)=O)ccc2OC[C@H](C)N(Cc2cncnc2)C[C@@H]1C | 2[25 µM]
COCC(C)n1c(C)cc(C(=O)COc2ccc(N(C)S(=O)(=O)c3ccc(NC(C)=O)cc3)cc2)c1C (stereo unspecified) | -7
O=C(NCC[C@@H]1CC[C@@H](NC(=O)c2ccncc2)[C@H](CO)O1)Nc1ccc(Cl)cc1 | -28[25 µM]
O=C(C[C@@H]1C[C@@H]2c3cc(NC(=O)NC4CCCCC4)ccc3O[C@@H]2[C@H](CO)O1)NCC(F)(F)F | -2[25 µM]
C=C1C(=O)OC2CC1C(O)CC(C)=CCCC(C)=CC(O)CC2C (stereo unspecified) | 87*
CCCNC(=O)N1[C@H](C#N)[C@H](c2ccccc2-c2ccccc2)[C@@H]1CO | 25[25 µM]
CCc1csc(N2[C@H](C#N)[C@H](c3ccc(C#Cc4ccc(F)cc4)cc3)[C@H]2CO)n1 | 77*[25 µM]
CSc1nc2ccccc2s1 | 2
COc1ccc(S(=O)(=O)N(C)C[C@@H]2Oc3ccc(NC(=O)Nc4ccc(C(F)(F)F)cc4)cc3C(=O)N([C@@H](C)CO)C[C@@H]2C)cc1 | 77*[25 µM]
OC[C@H]1[C@H](c2ccc(C#Cc3ccccc3F)cc2)[C@H]2CN(Cc3cncnc3)CCCCN21 | -42[25 µM]
CC1(C)C2CCC1(C)C(OCC[N+](C)(C)CC(=O)OC1CCCCC1)C2 (stereo unspecified) | 57*
COc1cccc(-c2ccc3c(c2)[C@H]2[C@H](CCN2C(=O)C2CCCCC2)[C@H](CO)N3)c1 | -14[25 µM]
C[C@@H]1CN(C)C(=O)c2cccc(N(C)C)c2O[C@@H]1CN(C)C | 6
O=C(C[C@H]1CC[C@H](NC(=O)NC2CCCCC2)[C@H](CO)O1)NCc1ccc(F)cc1 | 4
SMILES | CD40 NFkB inh
CC(C)(O)C#Cc1ccc([C@@H]2[C@H]3CN(C(=O)c4ccncc4)CCCCN3[C@H]2CO)cc1 | -1[25 µM]
O=C(CCN1C(=O)c2ccccc2S1(=O)=O)Nc1ccc2c(c1)OCCO2 | -19
Cn1c(NCc2c(O)ccc3ccccc23)nc2ccccc21 | -12
CNC[C@H]1OCc2ccccc2-c2c(n(C)c3ccccc23)C(=O)N([C@H](C)CO)C[C@@H]1C | -3
O=C(Nc1ccc(C(F)(F)F)cc1)Nc1ccc2c(c1)[C@H]1C[C@@H](CC(=O)N3CCc4ccccc4C3)O[C@H](CO)[C@H]1O2 | 50*[25 µM]
CN1c2ccc(-c3ccccc3)cc2[C@H]2[C@H](CCN2C(=O)NC2CCCCC2)[C@@H]1CO | 5[25 µM]
O=C(O)c1cc(-c2ccccc2)c(N2CCOCC2)s1 | 8
CC(NCC(O)CP(=O)(O)CC1CCCCC1)c1ccc(Cl)c(Cl)c1 (stereo unspecified) | 2[25 µM]
Cc1ccccc1S(=O)(=O)N[C@@H]1CC[C@H](CCn2cc(Cc3ccccc3)nn2)O[C@H]1CO | 4
COc1ccc(-c2cccc(NC(=O)c3ccco3)c2)nn1 | -10
O=C(CCN1CCCCC1)N[C@H]1CC[C@@H](CCn2cc(-c3cccc(F)c3)nn2)O[C@H]1CO | 5[25 µM]
CC(=NNC(=S)N1CC2CCC(CC2)C1)c1cccc(C)n1 | -20
Cc1cccc(S(=O)(=O)N2CCCCN3[C@H](CO)[C@H](c4ccc(-c5ccncc5)cc4)[C@@H]3C2)c1 | 31[25 µM]
Cc1ccc(S(=O)(=O)NCC[C@H]2CC[C@@H](NC(=O)c3cccnc3)[C@H](CO)O2)cc1 | 1[25 µM]
C[C@@H]1CN([C@@H](C)CO)C(=O)c2cccc(NS(=O)(=O)c3ccc(Cl)cc3)c2O[C@@H]1CN(C)Cc1ccc(C(=O)Nc2ccccc2N)cc1 | +[25 µM]
